Source: PubChem BioAssay (several laboratories)
rCAG RNA binder: binders of r(CAG) RNA repeats, primary screen, biochemical, fluorescence. r(CAG) RNA repeat, TO-PRO-1 dye displacement fluorescence. inhibition, % at 3 µM. 370,000 tested, 1.3% active;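 active = inhibition above the plate cutoff, the mean of all test compounds on that plate plus 3 SD, cut at about 35% in these data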;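 note: higher means more dye released from RNA so lower well fluorescence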
DNMT1 block: human DNMT1 methyltransferase inhibitors, primary screen, biochemical, molecular beacon, fluorescence, HinP1I cleavage, uHTS; inhibition (reported as % activation of signal), % at 10 µM; 360,000 tested, 0.83% active; AID 588458, 2011; in the data active = inhibition above about 50%
MBD2 DNA inh: inhibitors of MBD2 binding to methylated DNA, primary screen, biochemical, TR-FRET, DNA-binding domain, human; Methyl-CpG-binding domain protein 2 (Homo sapiens), Q9UBB5; MBD2 binding to methylated oligonucleotide; inhibition, % at 4.4 µM; 370,000 tested, 0.31% active; in the data active = inhibition above about 13%
LEDGF integ inh: blockers of LEDGF/p75-dependent integrase strand transfer – biochemical, TR-FRET, high throughput, primary screen | HIV-1 integrase (with human LEDGF/p75) | TR-FRET IN-LEDGF/p75 DNA integration, Eu/Cy5 | inhibition, % at 3.7 µM | 370,000 tested, 0.64% active;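 active = inhibition above the screen-wide mean plus 3 SD, cut at about 13% in these data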;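 note: signal is the Cy5 over europium emission ratio at 671 and 618 nm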
UHRF1 binding: UHRF1 methylated DNA binding inhibitors, primary screen, counter-screen for MBD2 inhibitor project, biochemical, TR-FRET, human UHRF1, single concentration | E3 ubiquitin-protein ligase UHRF1 (Homo sapiens), Q96T88 | UHRF1 binding to methylated oligo | inhibition, % at 4.4 µM | 370,000 tested, 0.75% active | AID 687016, 2013;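 note: UHRF1 SRA domain binding a hemimethylated CpG hairpin DNA probe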
Target sequence (Q96T88 whole entry, looked up, the tested form may be a part): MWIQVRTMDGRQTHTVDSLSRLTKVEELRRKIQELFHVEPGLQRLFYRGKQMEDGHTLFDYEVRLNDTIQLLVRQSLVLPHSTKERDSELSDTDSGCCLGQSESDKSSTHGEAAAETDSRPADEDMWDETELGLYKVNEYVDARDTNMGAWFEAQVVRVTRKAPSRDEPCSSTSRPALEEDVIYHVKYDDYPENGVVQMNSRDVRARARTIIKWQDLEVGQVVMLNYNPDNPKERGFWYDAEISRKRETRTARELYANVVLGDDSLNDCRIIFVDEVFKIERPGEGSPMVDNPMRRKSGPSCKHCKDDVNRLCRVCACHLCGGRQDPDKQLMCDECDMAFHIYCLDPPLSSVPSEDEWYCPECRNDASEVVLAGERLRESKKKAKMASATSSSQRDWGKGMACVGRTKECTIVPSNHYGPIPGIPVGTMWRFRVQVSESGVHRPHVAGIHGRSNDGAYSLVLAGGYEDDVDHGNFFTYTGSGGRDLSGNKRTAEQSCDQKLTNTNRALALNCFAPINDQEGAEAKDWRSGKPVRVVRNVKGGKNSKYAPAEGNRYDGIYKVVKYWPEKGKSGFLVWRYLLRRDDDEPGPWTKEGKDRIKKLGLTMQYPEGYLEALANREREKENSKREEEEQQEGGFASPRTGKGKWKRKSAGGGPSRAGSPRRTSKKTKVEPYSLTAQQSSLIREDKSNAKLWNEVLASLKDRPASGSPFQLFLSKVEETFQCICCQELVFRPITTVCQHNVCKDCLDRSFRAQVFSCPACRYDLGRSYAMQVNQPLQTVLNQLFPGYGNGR
PG9 Ab binder: binders of HIV-1 gp120 antibody PG9, primary screen, biochemical, TR-FRET. HIV-1 gp120 / PG9 antibody interaction. TR-FRET gp120-PG9 antibody binding. inhibition, % at 6.7 µM. 360,000 tested, 0.43% active; in the data active = inhibition above about 8.5%
rCAG bind conf: small molecules binding CAG repeat RNA – biochemical, fluorescence, confirmation | shares compounds with rCAG RNA binder | r(CAG) RNA repeat, TO-PRO-1 dye displacement fluorescence | inhibition, % at 3 µM | 4,300 tested, 70% active;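 active = inhibition above a per-plate cutoff, the mean inhibition of sample wells plus 3 SD, cut at about 35% in these data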;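 note: loss of TO-PRO-1 fluorescence as compound displaces dye from 1x1 AA loop RNA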
DNA CAG counter: displacement of TO-PRO-1 from CAG DNA duplex, counter-screen for rCAG RNA repeat binder project, biochemical, fluorescence, TO-PRO-1 dye, d(CAG) DNA oligo; shares compounds with rCAG RNA binder; d(CAG) DNA oligo TO-PRO-1 dye displacement; inhibition, % at 3 µM; 4,300 tested, 94% active;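 active = inhibition above its plate's cutoff, the mean test-well inhibition plus 3 SD, cut at about 4.8% in these data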;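 note: hits displace the dye from DNA and so lower well fluorescence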
UHRF1 DNA bind: UHRF1 methylated DNA binding inhibitors, counter-screen for MBD2 inhibitor project, biochemical, TR-FRET, human UHRF1; shares compounds with MBD2 DNA inh; UHRF1 binding to methylated oligonucleotide; inhibition, % at 4.4 µM; 1,000 tested, 25% active; AID 720530, 2013;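 note: UHRF1 SRA domain binding a labeled hemimethylated CpG hairpin DNA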
MBD2 confirm: inhibitors of MBD2 binding to methylated DNA, confirmation, biochemical, TR-FRET, DNA-binding domain, human; TR-FRET MBD2-DBD binding to methylated oligonucleotide; AID 720531, 2013; 1,000 tested, 26% active; shares compounds with MBD2 DNA inh; inhibition, % at 4.4 µM; in the data active = inhibition above about 14%
IN multimer act: HIV-1 IN multimer formation enhancers, counter-screen for LEDGF/p75 integration inhibitor project, biochemical, TR-FRET; shares compounds with LEDGF integ inh; TR-FRET HIV-1 integrase multimerization; activation, % at 7.7 µM; 2,000 tested, 17% active; in the data active = activation above about 8.9%
TR-FRET interf: TR-FRET optical interference artefacts, confirmation, artefact control for LEDGF/p75-dependent integration inhibitor project, biochemical, HIV-1 IN multimerization; shares compounds with LEDGF integ inh; TR-FRET optical interference counterscreen; inhibition, % at 7.7 µM; 2,000 tested, under 10 active; AID 1053135, 2014;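 active = inhibition above the mean over all tested compounds plus 3 SD, which no compound reached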
IN-LEDGF confirm: inhibitors of HIV-1 IN-LEDGF/p75 DNA integration, confirmation, biochemical, TR-FRET; shares compounds with LEDGF integ inh; TR-FRET LEDGF/p75-dependent HIV-1 integration; inhibition, % at 3.7 µM; 2,000 tested, 36% active; AID 1053136, 2014; in the data active = inhibition above about 14%
Hits are given with their value. An excerpt weighted towards active compounds, which were near 3.5% of everything screened. Cut-off read from the data, not from the text of the source, unless noted: active = inhibition above about 21%; inactive = the rest.

Results for CCOC(=O)C1=C(O)/C(=C\c2ccc(CNS(=O)(=O)c3ccc(Br)cc3)o2)N=C1C ?
rCAG RNA binder: 36.6; DNMT1 block: inactive; MBD2 DNA inh: inactive; LEDGF integ inh: 21.8; UHRF1 binding: inactive; PG9 Ab binder: inactive; rCAG bind conf: 42.8; DNA CAG counter: 15.6; IN multimer act: inactive; TR-FRET interf: inactive; IN-LEDGF confirm: inactive

What do the screens show for `CCOC(=O)C1=C(COc2ccccc2)NC(=O)NC1c1ccc(Cl)cc1` (configuration not stated)?
rCAG RNA binder: inactive; DNMT1 block: inactive; MBD2 DNA inh: inactive; LEDGF integ inh: inactive; UHRF1 binding: inactive; PG9 Ab binder: inactive

Results for C/C=C/COC(=O)c1[nH]c2c(c1C)C(=O)CC(c1ccco1)C2 (configuration not stated) ?
rCAG RNA binder: 38.0; DNMT1 block: inactive; MBD2 DNA inh: inactive; LEDGF integ inh: 18.3; UHRF1 binding: inactive; PG9 Ab binder: inactive; rCAG bind conf: inactive; DNA CAG counter: 9.4; IN multimer act: inactive; TR-FRET interf: inactive; IN-LEDGF confirm: 21.1

How did Oc1ccc2c(c1)OCC1(O)Cc3cc(O)c(O)cc3C21 (configuration not stated) do in these assays?
rCAG RNA binder: inactive; DNMT1 block: inactive; MBD2 DNA inh: inactive; LEDGF integ inh: inactive; UHRF1 binding: inactive; PG9 Ab binder: inactive

Results for O=C1C(=Cc2ccco2)CCC1=Cc1ccco1 ?
rCAG RNA binder: 66; DNMT1 block: inactive; MBD2 DNA inh: 103; LEDGF integ inh: 91; UHRF1 binding: 100; PG9 Ab binder: inactive; rCAG bind conf: 78; DNA CAG counter: 44; UHRF1 DNA bind: 96; MBD2 confirm: 53; IN multimer act: 14; TR-FRET interf: inactive; IN-LEDGF confirm: 93

How did Cc1ccc(/C=C/C(=O)Nc2nccs2)o1 do in these assays?
rCAG RNA binder: inactive; DNMT1 block: inactive; MBD2 DNA inh: inactive; LEDGF integ inh: inactive; UHRF1 binding: inactive; PG9 Ab binder: inactive

Results for O=C(CCCSc1ccccc1)Nc1nc(-c2ccco2)c(-c2ccco2)s1 ?
rCAG RNA binder: 73.7; DNMT1 block: inactive; MBD2 DNA inh: inactive; LEDGF integ inh: 19.5; UHRF1 binding: inactive; PG9 Ab binder: inactive; rCAG bind conf: inactive; DNA CAG counter: 14.3; IN multimer act: inactive; TR-FRET interf: inactive; IN-LEDGF confirm: inactive

How did Cc1ccc(/C=C2/NC(=O)N(Cc3ccccc3)C2=O)o1 do in these assays?
rCAG RNA binder: inactive; DNMT1 block: inactive; MBD2 DNA inh: inactive; LEDGF integ inh: inactive; UHRF1 binding: inactive; PG9 Ab binder: inactive

How did O=S1(=O)c2ccc(N3CCCC3)cc2Oc2ccccc2CN1Cc1cn(Cc2ccc(C(F)(F)F)cc2)nn1 do in these assays?
rCAG RNA binder: inactive; MBD2 DNA inh: inactive; LEDGF integ inh: inactive; UHRF1 binding: inactive

What do the screens show for `CCCOc1ccc(/C=N/n2nnnc2N)cc1OC`?
rCAG RNA binder: inactive; DNMT1 block: inactive; MBD2 DNA inh: inactive; LEDGF integ inh: inactive; UHRF1 binding: inactive; PG9 Ab binder: inactive

Results for Cc1cc(/C=C2\SC(=S)NC2=O)c(C)[nH]1 ?
rCAG RNA binder: 34.6; DNMT1 block: inactive; MBD2 DNA inh: inactive; LEDGF integ inh: 33.9; UHRF1 binding: inactive; PG9 Ab binder: inactive; rCAG bind conf: inactive; DNA CAG counter: 6.9; IN multimer act: 12.0; TR-FRET interf: inactive; IN-LEDGF confirm: inactive

What do the screens show for `CCOC(=O)c1ccc(N2C(=O)c3n[nH]c(-c4ccco4)c3C2c2cccc([N+](=O)[O-])c2)cc1` (configuration not stated)?
rCAG RNA binder: 74; DNMT1 block: inactive; MBD2 DNA inh: inactive; LEDGF integ inh: 16; UHRF1 binding: inactive; PG9 Ab binder: inactive; rCAG bind conf: inactive; DNA CAG counter: 14; IN multimer act: inactive; TR-FRET interf: inactive; IN-LEDGF confirm: inactive

How did O=C(O)c1ccc(-c2ccc(/C=C3\NC(=O)N(Cc4ccc(Cl)cc4)C3=O)o2)cc1 do in these assays?
rCAG RNA binder: inactive; DNMT1 block: inactive; MBD2 DNA inh: inactive; LEDGF integ inh: inactive; UHRF1 binding: inactive; PG9 Ab binder: inactive

Results for CCC(C(=O)NC(C)(C)C)n1c(-c2ccc3c(c2)OCO3)nc2ccccc21 (configuration not stated) ?
rCAG RNA binder: inactive; MBD2 DNA inh: inactive; LEDGF integ inh: inactive; UHRF1 binding: inactive; PG9 Ab binder: inactive

Results for Cn1c(O)c(C2=c3ccccc3=NC2=O)[nH]c1=S ?
rCAG RNA binder: inactive; DNMT1 block: inactive; MBD2 DNA inh: inactive; LEDGF integ inh: inactive; UHRF1 binding: inactive; PG9 Ab binder: inactive
